Source: PubChem (several laboratories)
Compounds with a hit are over-represented: about 2.1% of the library has one in this group of screens.
APP transl inh: inhibitors of APP translation via 5'UTR reporter, primary screen, APP 5'UTR luciferase, SH-SY5Y cells | 0.82% of 190,000 active | inhibition, % at 2 µM | SH-SY5Y APP 5'UTR-luciferase reporter, luminescence;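 active = inhibition above a set limit, derived from the sample mean plus 3 SD, cut at about 45% in these data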
Ba/F3 V617F tox: reduced viability of JAK2V617F-dependent Ba/F3 cells, primary screen, JAK2V617F inhibitor project, cell-based, Ba/F3 EpoR-JAK2V617F, luminescence; ATP luminescence; inhibition, % at 5.6 µM; 1.1% of 220,000 active; AID 1446, 2008;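 active = inhibition above the campaign mean plus 3 SD over all tested compounds, cut at about 24% in these data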;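 also: cytokine-independent growth of Ba/F3 cells driven by EpoR plus mutant JAK2; 0% = DMSO-treated cells and 100% = JAK inhibitor I control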
IEC-6 cytotox: cytotoxicity in IEC-6 intestinal epithelial cells, primary screen, cytotoxicity control for KLF5 inhibitor project, cell-based, luminescence; inhibition, % at 5 µM; IEC-6 cytotoxicity, luminescence viability; 0.78% of 290,000 active;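 also: 0% = plate median of test compound wells and 100% = cytotoxic reference compound wells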
aSyn 5UTR inh: MLPCN primary screen, SNCA 5' untranslated region. alpha-synuclein 5'UTR reporter, inhibitor activity. inhibition, % (tested at 7.5 µM). 0.82% of 300,000 active. AID 1813, 2009; in the data active = inhibition above about 60%;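 also: H4 neuroglioblastoma cells stably carrying SNCA 5'UTR luciferase fusion; 0% = DMSO wells and 100% = positive control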
KLF5 inh: KLF5 expression inhibitors, primary screen, DLD-1 cells, luminescence; inhibition, % at 5 µM; 0.23% of 290,000 active; AID 1700, 2009; DLD-1 KLF5 promoter-luciferase reporter;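 active = inhibition above a per-plate limit of that plate's mean compound inhibition plus 3 SD, cut at about 60% in these data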;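 also: 0% = DMSO wells and 100% = LY294002 at 200 µM; higher means less KLF5 promoter-driven luciferase light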
BaF3 tox: parental Ba/F3 cell viability inhibition, counter-screen for JAK2V617F inhibitor project, murine pro-B, CellTiter-Glo luminescence; AID 1486, 2009; 1.1% of 220,000 active; inhibition, % at 5.6 µM; CellTiter-Glo ATP luminescence;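 active = inhibition above a per-campaign cutoff, the mean inhibition of all tested compounds plus 3 SD, cut at about 27% in these data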;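 also: 0% = DMSO wells and 100% = JAK Inhibitor I control wells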
IEC-6 tox confirm: cytotoxic compounds in IEC-6 epithelial cells, confirmation, cytotoxicity control, cell-based, luminescence. shares compounds with IEC-6 cytotox. IEC-6 rat intestinal epithelial viability. inhibition, % at 5 µM. 63% of 1,900 active. AID 1907, 2009;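 also: 0% = vehicle and 100% = reference cytotoxic drug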
An asterisk follows results filed as active; · = no result shown. Rule as the data show it, unless noted: active = inhibition above about 22%; inactive = the rest.

SMILES	APP transl inh	Ba/F3 V617F tox	IEC-6 cytotox	aSyn 5UTR inh	KLF5 inh	BaF3 tox	IEC-6 tox confirm
Cc1ccc2oc(/N=C(\N)NC(=O)C3CC3)nc2c1	·	38*	32*	5	-14	29*	31*
CCOc1ccc(NC(=O)CN(C)C(=O)c2cccnc2SC)cc1OCC	·	·	-1	0	-24	·	·
COc1cc2ncnc(NCc3cccs3)c2cc1OC	-7	2	33*	-24	17	8	32*
Cc1ccc2[nH]cc(CCNS(=O)(=O)c3ccc(F)cc3)c2c1	·	·	1	-10	-48	·	·
COc1cccc(-c2nnc(Nc3nc4c(F)cccc4s3)o2)c1	-49	0	-3	-145	-74	2	·
O=C(O)CCNc1ccc(NCCC(=O)O)c2c1C(=O)c1ccccc1C2=O	·	·	24*	15	-1	·	10
C=CCN1C(=O)c2ccc(C(=O)Nc3ccccn3)cc2C1=O	·	·	·	0	·	·	·
COc1cccc(N2CCN(C(=O)c3cc4c(=O)n(Cc5ccccc5)ccc4nc3C)CC2)c1	·	·	-3	14	4	·	·
CC1=Nc2cc(C(=O)NCC3CCCO3)ccc2Sc2ccc(Br)cc21 (centres undefined)	·	20	43*	-113	22	11	29*
O=C(NC1CC1)C1=C[C@H](c2csc3ccccc23)C[C@H](OCCCCO)O1	-13	2	1	2	4	-1	·
Cc1sc2ccccc2[n+]1CC(=O)c1ccccc1	·	·	2	-8	-18	·	·
COc1ccc(C(=O)COc2ccc3c(C)cc(=O)oc3c2)cc1	·	·	-3	-38	-31	·	·
COc1ccc(OC)c(NC(=O)c2nc(S(=O)(=O)Cc3ccccc3)ncc2Cl)c1	·	·	75*	99*	45	·	6
Cc1c(O)ccc2c(CN(C)Cc3ccccc3)cc(=O)oc12	·	-2	58*	16	-39	2	15
Brc1ccc(-n2cnc(-c3ccccc3)c2)cc1	·	·	-2	-136	-184	·	·
O=C(N/N=C/c1ccccc1)c1cccc2ccccc12	·	·	·	-22	·	·	·
O=C(c1ccccc1-c1ccccc1)N1CCN(c2ccccn2)CC1	46*	75*	34*	-2	35	55*	39*
CCOC(=O)N1CCN(C(=O)Cc2ccccc2OC)CC1	·	·	-6	0	-22	·	·
N#CCC(=O)Nc1ccc(C(=O)OCC(=O)N2CCCC2=O)cc1	·	·	·	-3	·	·	·
O=C(NN(c1ccccc1)c1ccccc1)c1ccc([N+](=O)[O-])o1	-18	4	27*	-83	-7	5	15
CCOC(=O)C(=NC(C)CC)NNc1cccc(C(F)(F)F)c1 (centres undefined)	-16	3	3	-7	-15	5	·
O=S(=O)(c1ccc(Cl)cc1)N1CCN(Cc2c[nH]c3ccccc23)CC1	-15	-2	0	17	-32	4	·
COc1cccc(NC(=O)C(=O)NCCC2CCCCN2S(=O)(=O)c2cccs2)c1 (centres undefined)	·	·	·	-148	·	·	·
CCn1c(-c2ccc(N(C)C)cc2)nc2ccccc21	-96	78*	30*	-97	-89	68*	6
CCN(CC)CCCn1c2c(c(SCC(=O)Nc3nc4ccccc4s3)nc1=O)CCC2	·	·	·	-15	·	·	·
SMILES	APP transl inh	Ba/F3 V617F tox	IEC-6 cytotox	aSyn 5UTR inh	KLF5 inh	BaF3 tox	IEC-6 tox confirm
Cc1[nH]c2ccc(-c3n[nH]c(=S)n3-c3ccc(Br)cc3)cc2c1C	-14	-2	50*	1	-5	3	44*
COc1ccc(S(=O)(=O)N2CCCC2CNC(=O)C(=O)NCc2ccco2)cc1 (centres undefined)	·	·	·	-8	·	·	·
Cc1ccc2c(c1)sc(-c1ccc(N(C)C)cc1)[n+]2C	·	·	44*	4	33	·	30*
CCOc1ccc(Br)cc1C(=S)N1CCCC1	·	·	0	2	6	·	·
Cc1ccn2c(C(=O)CSc3ccccc3)c(C)nc2c1	4	0	23*	-65	-27	-2	22
Cc1ccccc1NC(=O)c1nc(S(C)(=O)=O)ncc1Cl	·	·	40*	6	4	·	15
FC(F)(F)c1cccc(-c2nc3nc(Cl)c(Cl)nc3[nH]2)c1	·	4	31*	13	-47	3	39*
CC1=CC(C)(C)N(S(=O)(=O)c2ccc(C)cc2)c2cc(C)ccc21	96*	82*	92*	52	60	85*	61*
Cc1ccnc(NS(=O)(=O)c2cc(-c3cc(C)no3)ccc2C(C)C)c1	·	·	0	-23	-29	·	·
O=C(NNc1ccccc1C(F)(F)F)c1sccc1Br	·	-6	-3	19	3	-4	·
O=C(CSc1nnnn1-c1cccnc1)Nc1ccccc1F	·	·	-7	-19	-23	·	·
CCOC(=O)C(NC(C)=O)C(=O)Nc1ccc(C)cc1C (centres undefined)	-4	1	0	16	-18	2	·
COc1ccc(/C=N/NC(=O)c2cc3c(OC)ccc(OC)c3[nH]2)cc1O	·	·	40*	68*	59	·	20
Cc1ccc(-n2ncc(Br)c(Br)c2=O)cc1	94*	101*	102*	55	-5	106*	30*
COc1ccc(-c2nc(N)ncc2Oc2ccccc2Br)c(O)c1	-3	-2	0	42	-22	2	·
Brc1ccc2ncnc(Nc3cccc4ccccc34)c2c1	-14	0	28*	-22	15	8	41*
CCN1CCN(Cc2ccc(NC(=O)c3cc(NC(=O)c4cc(C)on4)cc(OC)c3)cc2C(F)(F)F)CC1	·	·	-2	20	-12	·	·
Cc1cnc(C(=O)Nc2cccc3cccnc23)cn1	74*	90*	91*	-25	-1	34*	18
C=C(C)COc1ccc(-c2[nH]ncc2-c2ccc(OC)c(OC)c2)c(O)c1	91*	81*	62*	-13	51	66*	57*
CCN(CC(=O)Nc1cc(Cl)ccc1OC)CC(=O)NC1CCS(=O)(=O)C1 (centres undefined)	·	-2	-7	8	-38	-2	·
CCN1C(=O)[C@H]2[C@@H](c3ccc(-c4ccc(Cl)c(Cl)c4)c(OC)c3)N[C@@](Cc3ccccc3)(C(=O)OC)[C@H]2C1=O	·	·	·	33	·	·	·
CCCC(=O)NC(c1ccccc1Cl)c1c(O)ccc2ccccc12 (centres undefined)	-11	6	-4	6	-14	9	·
